This note sets out measurements from a collection of fitness landscapes (doi:10.1126/science.1257360).

Sequences and labels used below:
B1: PhoQ; a variant is named by its letters at X, in order, P23837 (parent)
chain: MKKLLRLFFPLSLRVRFLLATAAVVLVLSLAYGMVALIGYSVSFDKTTFRLLRGESNLFYTLAKWENNKLHVELPENIDKQSPTMTLIYDENGQLLWAQRDVPWLMKMIQPDWLKSNGFHEIEADVNDTSLLLSGDHSIQQQLQEVREDDDDAEMTHSVAVNVYPATSRMPKLTIVVVDTIPVELKSSYMVWSWFIYVLSANLLLVIPLLWVAAWWSLRPIEALAKEVRELEEHNRELLNPATTRELTSLVRNLNRLLKSERERYDKYRTTLTDLTHSLKTPLXXLQXXLRSLRSEKMSVSDAEPVMLEQISRISQQIGYYLHRASMRGGTLLSRELHPVAPLLDNLTSALNKVYQRKGVNISLDISPEISFVGEQNDFVEVMGNVLDNACKYCLEFVEISARQTDEHLYIVVEDDGPGIPLSKREVIFDRGQRVDTLRPGQGVGLAVAREITEQYEGKIVAGESMLGGARMEVIFGRQHSAPKDE

Whole data set: some 140,000 sequences, median “enrichment ratio after two sorts for PhoP signalling” near 0, cut for the highest 2% near 11. The list comes from a sample in which the highest values are over-represented; it also holds similar and randomly drawn sequences.

The variants in the experiment derive from B1. The experiment is described as follows: enrichment ratio after two sorts for PhoP signalling (ratio (wild type AVST 3.29)); higher = more functional. The note with it: with PhoP (E. coli).
Consider IDDH, for which the enrichment ratio was no more than 0.25. For the variant FGMI, the enrichment ratio came to 11.8.

As for FGMW, the enrichment ratio was no more than 0.25. Take FGMG: the enrichment ratio stood at 0.824. Consider FGGQ, for which the enrichment ratio was determined as 3.04.

For FGGG, the enrichment ratio is no more than 0.25. For FGMS, the enrichment ratio worked out at 0.618. In the case of FGMV, the enrichment ratio stood at 16.7. The result for FGMQ reads 21.1; that for FGMD, no more than 0.25; that for YKMH, no more than 0.25.

With HWMV, the enrichment ratio is no more than 0.25. On to RAPQ, for which the enrichment ratio was no more than 0.25.

As to ATVM, the enrichment ratio turned out to be 6.8. Regarding STPC, the enrichment ratio was no more than 0.25. Next, TGVV: 0.277; MGYF: 12.2. On to TGYF, for which the enrichment ratio is 1.56. On to MGWV, for which the enrichment ratio was determined as 6.77.

MGYV: the enrichment ratio worked out at 13.4. MGGS: the enrichment ratio was 17.9. The result for RGYF reads no more than 0.25.

For the variant MGVA, the enrichment ratio is no more than 0.25. Take MGVK: the enrichment ratio is no more than 0.25.

As for MGWI, the enrichment ratio worked out at 1.07.

Regarding MGHV, the enrichment ratio came out at 2.03. Turning to MGVV, the enrichment ratio stood at 15.6.

For MMRA, the enrichment ratio is no more than 0.25. Next, DQCN: no more than 0.25; MMLA: no more than 0.25; ASGS: 3.2. As for MGKH, the enrichment ratio was no more than 0.25. Next, MGGD: no more than 0.25; MTYQ: 2.5.

MGGH: the enrichment ratio stood at 20.1.

Take MGKI: the enrichment ratio is no more than 0.25.

For the variant MGYQ, the enrichment ratio stood at 14.

In the case of MGCV, the enrichment ratio was 14.

As to MGCI, the enrichment ratio amounted to 5.38. For the variant MGDI, the enrichment ratio is no more than 0.25. For MGGQ, the enrichment ratio was found to be 2.83. In the case of MGDS, the enrichment ratio was no more than 0.25. The result for MGGA reads 24.1; that for SGGC, 10.9. As for HITM, the enrichment ratio is no more than 0.25. Next, PRMN: no more than 0.25; EYFG: no more than 0.25. In the case of DTNW, the enrichment ratio was no more than 0.25.

As for LCAW, the enrichment ratio is no more than 0.25. As to IYCG, the enrichment ratio was no more than 0.25. Next, MGWA: no more than 0.25; TGHL: 7.55.

In the case of MGYI, the enrichment ratio stood at 13.6. For the variant MGYD, the enrichment ratio is no more than 0.25. As to MGHI, the enrichment ratio was determined as 19.7. TGYS: the enrichment ratio was determined as 1.45. Regarding MGHF, the enrichment ratio came to 0.887. Regarding MGYK, the enrichment ratio is no more than 0.25. As to GGHL, the enrichment ratio was no more than 0.25. Next, MGYS: 12.2; MGHL: 19.3; MGDR: no more than 0.25. In the case of EVSV, the enrichment ratio was no more than 0.25.

Regarding VKDT, the enrichment ratio was no more than 0.25. In the case of DASS, the enrichment ratio was no more than 0.25. As for QDGG, the enrichment ratio is no more than 0.25. For the variant NITL, the enrichment ratio was no more than 0.25. The result for KSTL reads no more than 0.25; that for NATL, no more than 0.25; that for KATL, no more than 0.25. Take TYTL: the enrichment ratio came to 15.2.

With TATL, the enrichment ratio is 16.3.

On to TVTL, for which the enrichment ratio is 15.2. Next, TMTL: 20.9; SPTL: no more than 0.25; GYTL: no more than 0.25.

In the case of RYTL, the enrichment ratio is no more than 0.25.

In the case of FSTL, the enrichment ratio was determined as 4.4.

For the variant AVIL, the enrichment ratio turned out to be 1.98. For LGEK, the enrichment ratio is no more than 0.25. Next, DFEL: no more than 0.25. FLSP: the enrichment ratio was no more than 0.25. As for RASH, the enrichment ratio was no more than 0.25. Turning to CFTL, the enrichment ratio amounted to 15.7. On to NGTL, for which the enrichment ratio was no more than 0.25.

Turning to TGTL, the enrichment ratio turned out to be 13.5. Turning to CMTL, the enrichment ratio is no more than 0.25. GGTL: the enrichment ratio was determined as 5.81.

Regarding CITL, the enrichment ratio was no more than 0.25. Turning to FIIG, the enrichment ratio is no more than 0.25. In the case of YFRE, the enrichment ratio is no more than 0.25. Take NHLE: the enrichment ratio was no more than 0.25.

As for YALE, the enrichment ratio is 14.7. Regarding FTLE, the enrichment ratio stood at 5.91.

Turning to HKLE, the enrichment ratio was no more than 0.25. As for YEVE, the enrichment ratio is no more than 0.25.

For the variant AHLE, the enrichment ratio was found to be 12.9. For the variant MKLE, the enrichment ratio was no more than 0.25.

On to KALE, for which the enrichment ratio was no more than 0.25. As for YELE, the enrichment ratio was found to be 13.8.

Regarding TKLE, the enrichment ratio came out at 12.7. The result for AILE reads 2.65; that for QPLE, no more than 0.25. For PLTV, the enrichment ratio was no more than 0.25. As to YFSG, the enrichment ratio was no more than 0.25.

Turning to RYRE, the enrichment ratio was no more than 0.25. Next, SNND: no more than 0.25; GKDT: no more than 0.25.

As for PQNK, the enrichment ratio was no more than 0.25. Regarding KRMQ, the enrichment ratio is no more than 0.25. As for MEMW, the enrichment ratio is no more than 0.25.

On to AIMG, for which the enrichment ratio was 6.65. As to MKMS, the enrichment ratio is no more than 0.25. Next, ADMG: no more than 0.25. Turning to YYHV, the enrichment ratio is no more than 0.25.

Take MTHV: the enrichment ratio is no more than 0.25. MEHV: the enrichment ratio was determined as 14.3. On to MEMS, for which the enrichment ratio turned out to be 63.4. As for AKMG, the enrichment ratio came out at 18.6.

As to MEMV, the enrichment ratio came out at 14.8.

Regarding KKMS, the enrichment ratio was no more than 0.25. Next, MKMV: no more than 0.25; VCGT: no more than 0.25; VPIR: no more than 0.25.

Take IAQH: the enrichment ratio is no more than 0.25. The result for SNQM reads 9.41. Turning to RNTT, the enrichment ratio is no more than 0.25. With NFHF, the enrichment ratio was no more than 0.25. With RATT, the enrichment ratio was no more than 0.25. Next, RPPR: no more than 0.25; QKLG: no more than 0.25; PTLR: no more than 0.25. For NSHF, the enrichment ratio is no more than 0.25.

For the variant VEMG, the enrichment ratio was determined as 6.39. For VEMV, the enrichment ratio stood at 27.4. VEKK: the enrichment ratio was no more than 0.25.

In the case of MEMG, the enrichment ratio was 12.8. Turning to MKMG, the enrichment ratio was no more than 0.25.

Take MEVG: the enrichment ratio came out at 4.29. The result for LQGT reads no more than 0.25; that for RYHM, no more than 0.25; that for FHIH, no more than 0.25. Turning to PDKA, the enrichment ratio was no more than 0.25. For the variant SQGW, the enrichment ratio is no more than 0.25. Regarding SVGW, the enrichment ratio came to 14.4. Turning to KYGW, the enrichment ratio is no more than 0.25.

Turning to SYGW, the enrichment ratio was no more than 0.25. As for SCGW, the enrichment ratio was 20.5. Next, SIGW: 11.7. SVGD: the enrichment ratio was no more than 0.25.

As for SVHW, the enrichment ratio is no more than 0.25. Next, SRGW: 2.5; TMAH: 1.31.
